# Where a name gives a salt, the structure may show the parent alone. A number with no mark means an inactive call. No stated cut-off is given here; in the data, active = 2 or more and inactive = the rest.
# Test system: S. cerevisiae BY4741 (wild-type), vegetative growth in YPD
# Assay: growth sensitivity score (doubling time z-score vs DMSO controls); higher = slower growth, strongly negative scores also mark growth inhibition (complete suppression), active = hit call of the paper
# Summary of the method: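 Rich medium in microtiter plates was seeded with Saccharomyces cerevisiae strains BY4741 and AD1-9 at an OD600 of 0.065, and compounds were added as a 1:100 dilution of DMSO stock. A Tecan GENios reader recorded optical density every 15 min for 24 hours, with eight solvent-only wells in each experiment. Average doubling time was the time to reach a set generation point divided by generation number. The growth sensitivity score was the compound mean minus the solvent-only mean, divided by the solvent-only standard deviation.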
row,SMILES,growth sensitivity score
1,"CC(C)c1ccc2c(c1)c(SC(C)(C)C)c(CC(C)(C)C(=O)O)n2Cc1ccc(Cl)cc1 [Tocris-1311] (stock concentration (mM, diluted 1:100): 10)",-0.4
2,"COC(=O)C1=C(C)NC(C)=C(C(=O)OC2CCCN(Cc3ccccc3)C2)C1c1cccc([N+](=O)[O-])c1 (stereo not drawn) [Benidipine hydrochloride] (stock concentration (mM, diluted 1:100): 6)",1.95
3,"CCOC(=O)c1ncn2c1CN(C)C(=O)c1cc(F)ccc1-2 [Flumazenil] (stock concentration (mM, diluted 1:100): 10)",1.4
4,"N[C@@H](C(=O)N[C@@H]1C(=O)N2C(C(=O)O)=C(CSc3cn[nH]n3)CS[C@H]12)c1ccc(O)cc1 [Seapuron] (stock concentration (mM, diluted 1:100): 8.6)",-0.6
5,"CCC(=O)NS(=O)(=O)c1ccc(-c2c(-c3ccccc3)noc2C)cc1 [Parecoxib] (stock concentration (mM, diluted 1:100): 9.8)",-0.35
6,"CCn1cc(C(=O)O)c(=O)c2cc(F)c(N3CCN(C)CC3)cc21 [Pefloxacin mesylate] (stock concentration (mM, diluted 1:100): 7.9)",-1.1
7,"O=C1Nc2ccc(Cl)cc2[C@@](C#CC2CC2)(C(F)(F)F)O1 [Efavirenz] (stock concentration (mM, diluted 1:100): 10.1)",40.5 (active)
8,"CCCCc1oc2ccccc2c1C(=O)c1cc(I)c(OCCN(CC)CC)c(I)c1 [Amiodarone hydrochloride] (stock concentration (mM, diluted 1:100): 9.5)",126 (active)
9,"COc1ccc2[nH]c([S+]([O-])Cc3ncc(C)c(OC)c3C)nc2c1 (stereo not drawn) [Omeprazole] (stock concentration (mM, diluted 1:100): 10)",0.39
10,"CC[C@@]1(O)C(=O)OCc2c1cc1n(c2=O)Cc2cc3c(CN(C)C)c(O)ccc3nc2-1 [Topotecan hydrochloride] (stock concentration (mM, diluted 1:100): 9.2)",-1.34
11,"O=C(O[C@@H]1C[C@@H]2C[C@H]3C[C@H](C1)N2CC3=O)c1c[nH]c2ccccc12 [Dolasetron mesylate] (stock concentration (mM, diluted 1:100): 10.4)",0.44
12,"CN1CCN(C2=Nc3cc(F)ccc3Cc3ccccc32)CC1 [Fluperlapine] (stock concentration (mM, diluted 1:100): 10)",0.57
13,"CC(C)(O)c1ccccc1CC[C@@H](SCC1(CC(=O)O)CC1)c1cccc(/C=C/c2ccc3ccc(Cl)cc3n2)c1 [Montelukast] (stock concentration (mM, diluted 1:100): 9.6)",-1.05
